{"source": "PubChem BioAssay (EPA / NIEHS)", "note": "Active and inactive are the calls of the source. How the source made its calls: active means hit-call score of the fitted dose curve at least 0.9, where 1 is the maximum; inactive means score below 0.9.", "data": [{"assay": "APR_HepG2_P-H2AX_72hr: Apredica 72-hour HepG2 Assay for H2AX Phosphorylation (AID 2282916)", "conditions": "imaging, actives raise or lower the signal", "procedure": "APR_HepG2_72hr is a cell-based, multiplexed-readout assay that uses HepG2, a human liver cell line, with measurements taken at 72 hours after chemical dosing in a 384-well plate.APR_HepG2_P-H2AX_72hr is one of 10 assay component(s) measured or calculated from the APR_HepG2_72hr assay. It is designed to make measurements of dna content, a form of viability reporter, as detected with fluorescence intensity signals by HCS Fluorescent Imaging technology.Data from the assay component APR_HepG2_P-H2AX_72hr was analyzed into 1 assay endpoint. This assay endpoint, APR_HepG2_P-H2AX_72hr, was analyzed with bidirectional fitting relative to DMSO as the negative control and baseline of activity. Using a type of viability reporter, measures of protein for gain or loss-of-signal activity can be used to understand the signaling at the pathway-level as they relate to the gene . Furthermore, this assay endpoint can be referred to as a primary readout, because this assay has produced multiple assay endpoints where this one serves a signaling function. To generalize the intended target to other relatable targets, this assay endpoint is annotated to the dna binding intended target family, where the subfamily is cellular response to DNA damage stimulus.\nCells were treated with dimethyl sulfoxide (DMSO) as a solvent control at a final concentration of 0.5% v/v or with compounds in DMSO with a resulting final DMSO concentration of 0.5% v/v. Compound treatment was done at concentrations of 0.39, 0.78, 1.56, 3.12, 6.24, 12.5, 25, 50, 100, and 200 uM in duplicate on each plate. Cells were treated with compounds for 1, 24, or 72 hr. Carbonyl […] m-chloro-phenylhydrazone (CCCP) and taxol were used as positive controls for mitochondrial function and cytoskeletal stability, respectively; DMSO served as the negative control for this experiment. Cells were fixed by the direct addition of 50 uL formaldehyde in Hank's Balanced Salt Solution (HBSS) to a final concentration of 3.7%. After incubation in the fixation medium for 30 min at room temperature (293-298 K), cells were rinsed twice with HBSS and treated with cell permeabilization buffer (16 uL of 0.5% Triton X-100) for 10 min at room temperature (293-298 K) before labeling. For mitochondrial membrane potential and mitochondrial measurements, pre-fixed cells were incubated with 50 uL of MitoTracker Red CMXRos (Invitrogen) at a concentration of 250 nM for 30 min before fixation. In the remaining cases, post-fixed cells were labeled by incubation with a multiplexed mixture of primary antibodies in HBSS for 60 min at room temperature (293-298 K) to detect immunoreactivity of c-Jun (1:500), phospho-histone H3 (1:100), phospho-histone H2A.x (1:200), p53 (1:400), alpha-tubulin (1:200) and Hoechst 33342 (2 ug/mL). Cells were labeled for multiplexed imaging on two separate plates: a) Hoechst 33342, MitoTracker Red, phospho-histone H3, and alpha-tubulin, and b) Hoechst 33342, phospho-histone H2A.x, and c-Jun. A final rinse with HBSS (50 uL) was performed before analysis. The primary and secondary antibodies for the proteins were phospho-histone H3 (rabbit anti-phospho-histone H3 and FITC-donkey anti-rabbit IgG), phospho-histone H2A.x (mouse anti-phospho-histone H2A.x and FITC-donkey anti-mouse IgG), c-Jun (rabbit anti-phospho-c-Jun and Cy3-donkey anti-rabbit IgG), p53 (sheep anti-p53 and Cy5-donkey anti-sheep IgG), alpha-tubulin (mouse anti-alpha-tubulin and Cy5-donkey anti-mouse IgG). These antibodies are available as the CellCiphr HepG2 assay kit (Millipore).Digital images of each well were captured using a Cellomics ArrayScan VTI (Thermo Scientific Cellomics) (0.8 NA objective, 0.63x optical coupler, and XF-93 filter set) at 20x magnification. The images were acquired using the autofocus feature of the ArrayScan instrument, which entails the following steps. First, the camera focuses on channel 1 (Hoechst 33342), where nuclei are identified. Second, a Z offset of 1 um is used for capturing mitochondria (MitoTracker Red). […]", "values": [{"compound": "Cc1cc(C)cc(C)c1", "outcome": "inactive"}, {"compound": "Clc1cccc(Cl)c1", "outcome": "inactive"}, {"compound": "Clc1cccc(Cl)c1Cl", "outcome": "inactive"}, {"compound": "CN(C)C(=S)S", "AC50": "0.242 µM (active)"}, {"compound": "CC(C)(C)c1ccccc1O", "outcome": "inactive"}, {"compound": "Oc1c(Cl)cc(Cl)cc1Cl", "outcome": "inactive"}, {"compound": "OCCN(CCO)CCO", "outcome": "inactive"}, {"compound": "O=C(N[C@H]1CN2CCC1CC2)c1ccc2c(c1)OCCO2", "outcome": "inactive"}, {"compound": "COc1ccccc1N", "outcome": "inactive"}, {"compound": "Oc1cc(Cl)c(Cl)cc1Cl", "AC50": "42.4 µM (active)"}, {"compound": "N#Cc1cccnc1", "outcome": "inactive"}, {"compound": "CC(C)O.CC(C)O.OCCN(CCO)CCO.OCCN(CCO)CCO.[Ti]", "outcome": "inactive"}, {"compound": "O=C(O)C1(c2ccc3c(c2)OC[C@H](Cc2ccc(-c4ccccc4)cc2)[C@H]3O)CCCC1", "AC50": "106 µM (active)"}, {"compound": "CCCCCCCCCCCCc1cccc(S(=O)(=O)O)c1", "outcome": "inactive"}]}]}
